# Measured values from PubChem BioAssay.
# Where “and” joins values, the source holds several entries; their conditions need not be identical. Equal entries are not always repeated. Some compounds were tested as several samples or in several runs, with calls that do not always agree. Calls of active or inactive are those of the source. No rule for the calls is given here.
# Test system: not listed separately
# Assay: signal quenchers or enhancers, Cy5 substrate/SSB – biochemical, NIH Clinical Collection, E. coli SSB, artefact control for HCV NS3 helicase inhibitor project (AID 743268)
# Settings: Cy5-oligo bound E. coli SSB, fluorescence interference
row,Structure (SMILES),fluorescence ratio
1,O=c1[nH]cc(F)c(=O)[nH]1,0.97 (inactive)
2,CCc1nc(N)nc(N)c1-c1ccc(Cl)cc1,0.95 (inactive)
3,CCc1cccc2c3c([nH]c12)C(CC)(CC(=O)O)OCC3 (configuration not stated),1.05 (inactive)
4,Nc1ncn([C@@H]2O[C@H](CO)[C@@H](O)[C@H]2O)c(=O)n1,1.02 (inactive)
5,Cc1ccccc1C(OCCN(C)C)c1ccccc1 (configuration not stated),0.78 (active) and 1.01 (inactive)
6,Cc1ccc(C)c(OCCCC(C)(C)C(=O)O)c1,1.06 (inactive)
7,NC(=O)c1cnccn1,0.1 (active)
8,CCCCCCNC(=O)n1cc(F)c(=O)[nH]c1=O,1.03 (inactive)
9,COC1=CC(=O)C[C@@H](C)[C@]12Oc1c(Cl)c(OC)cc(OC)c1C2=O,1 (inactive)
10,Cc1ncc([N+](=O)[O-])n1CC(C)O (configuration not stated),1.05 (inactive)
11,N[C@@H](C(=O)N[C@@H]1C(=O)N2C(C(=O)O)=C(Cl)CS[C@H]12)c1ccccc1,0.95 (inactive)
12,CO[C@@]1(NC(=O)Cc2cccs2)C(=O)N2C(C(=O)O)=C(COC(N)=O)CS[C@@H]21,1.06 (inactive)
13,OCCN1CCN(CCCN2c3ccccc3Sc3ccc(C(F)(F)F)cc32)CC1,0.8 (active)
14,CN(C)CCOC(c1ccc(Cl)cc1)c1ccccn1 (configuration not stated),1.05 (inactive)
15,Cc1onc(-c2c(Cl)cccc2Cl)c1C(=O)N[C@@H]1C(=O)N2[C@@H]1SC(C)(C)[C@@H]2C(=O)O,0.97 (inactive)
16,COc1cc2nc(N(C)CCCNC(=O)C3CCCO3)nc(N)c2cc1OC (configuration not stated),1.04 (inactive)
17,NS(=O)(=O)c1cc(C2(O)NC(=O)c3ccccc32)ccc1Cl (configuration not stated),0.81 (inactive)
18,CN(C)CCc1c[nH]c2ccc(C[C@H]3COC(=O)N3)cc12,1.02 (inactive)

row,Structure (SMILES),fluorescence ratio
1,Cc1ccc(-c2cc(C(F)(F)F)nn2-c2ccc(S(N)(=O)=O)cc2)cc1,1.06 (inactive)
2,O=S(=O)(O)CCS,0.73 (active)
3,C/C=C/C(=O)N(CC)c1ccccc1C,1.05 (inactive)
4,COc1ccc(OC)c(C(O)CNC(=O)CN)c1 (configuration not stated),1 (inactive)
5,Cn1cnc([N+](=O)[O-])c1Sc1ncnc2nc[nH]c12,1.03 (inactive)
6,c1ccc2[nH]c(-c3cscn3)nc2c1,1.06 (inactive)
7,CCCNCC(O)COc1ccccc1C(=O)CCc1ccccc1 (configuration not stated),1.02 (inactive)
8,NC(=O)N1c2ccccc2CC(=O)c2ccccc21,0.99 (inactive)
9,Cc1cn([C@H]2C[C@H](N=[N+]=[N-])[C@@H](CO)O2)c(=O)[nH]c1=O,1.05 (inactive)
10,CN(CCOc1ccc(CC2SC(=O)NC2=O)cc1)c1ccccn1 (configuration not stated),1.05 (inactive) and 0.99 (inactive)
11,COc1ccccc1OCC(O)COC(N)=O (configuration not stated),1 (inactive)
12,OC(CCN1CCCC1)(c1ccccc1)C1CCCCC1 (configuration not stated),1.04 (inactive)
13,COC(=O)Nc1nc2ccc(C(=O)c3ccccc3)cc2[nH]1,1.04 (inactive)
14,CN1CCCC(n2nc(Cc3ccc(Cl)cc3)c3ccccc3c2=O)CC1 (configuration not stated),1.03 (inactive)
15,NCc1ccc(S(N)(=O)=O)cc1,1.01 (inactive)
16,Clc1ccc2c(c1)C(N1CCNCC1)=Nc1ccccc1O2,0.92 (inactive)
17,CC(C)(C)NCC(O)COc1cccc2c1C[C@H](O)[C@H](O)C2 (some centres not stated),0.99 (inactive)
18,NS(=O)(=O)c1cc2c(cc1Cl)NC=NS2(=O)=O,0.95 (inactive)

# Test system: Hepatitis C virus NS3 helicase
# Assay: blockers of NS3h binding to DNA – biochemical, fluorescence polarization, NIH Clinical Collection, primary screen (AID 743270)
# Settings: NS3 helicase binding to Cy5-dT15 DNA, stronger effect = higher value, concentration not given here
row,Structure (SMILES),inhibition
1,O=c1[nH]cc(F)c(=O)[nH]1,-3.18% (inactive)
2,CCc1nc(N)nc(N)c1-c1ccc(Cl)cc1,-1.36% (inactive)
3,CCc1cccc2c3c([nH]c12)C(CC)(CC(=O)O)OCC3 (configuration not stated),4.09% (inactive)
4,Nc1ncn([C@@H]2O[C@H](CO)[C@@H](O)[C@H]2O)c(=O)n1,1.36% (inactive)
5,Cc1ccccc1C(OCCN(C)C)c1ccccc1 (configuration not stated),-10.4% (inactive) and -11.4% (inactive)
6,Cc1ccc(C)c(OCCCC(C)(C)C(=O)O)c1,0.45% (inactive)
7,NC(=O)c1cnccn1,-4.09% (inactive)
8,CCCCCCNC(=O)n1cc(F)c(=O)[nH]c1=O,0.4% (inactive)
9,COC1=CC(=O)C[C@@H](C)[C@]12Oc1c(Cl)c(OC)cc(OC)c1C2=O,-4.09% (inactive)
10,Cc1ncc([N+](=O)[O-])n1CC(C)O (configuration not stated),5.15% (inactive)
11,N[C@@H](C(=O)N[C@@H]1C(=O)N2C(C(=O)O)=C(Cl)CS[C@H]12)c1ccccc1,-4.59% (inactive)
12,CO[C@@]1(NC(=O)Cc2cccs2)C(=O)N2C(C(=O)O)=C(COC(N)=O)CS[C@@H]21,0.45% (inactive)
13,OCCN1CCN(CCCN2c3ccccc3Sc3ccc(C(F)(F)F)cc32)CC1,-6.33% (inactive)
14,CN(C)CCOC(c1ccc(Cl)cc1)c1ccccn1 (configuration not stated),-5% (inactive)
15,Cc1onc(-c2c(Cl)cccc2Cl)c1C(=O)N[C@@H]1C(=O)N2[C@@H]1SC(C)(C)[C@@H]2C(=O)O,-2.27% (inactive)
16,COc1cc2nc(N(C)CCCNC(=O)C3CCCO3)nc(N)c2cc1OC (configuration not stated),-1.98% (inactive)
17,NS(=O)(=O)c1cc(C2(O)NC(=O)c3ccccc32)ccc1Cl (configuration not stated),-2.27% (inactive)
18,CN(C)CCc1c[nH]c2ccc(C[C@H]3COC(=O)N3)cc12,-2.84% (inactive)

row,Structure (SMILES),inhibition
1,Cc1ccc(-c2cc(C(F)(F)F)nn2-c2ccc(S(N)(=O)=O)cc2)cc1,-14.1% (inactive)
2,O=S(=O)(O)CCS,-2.27% (inactive)
3,C/C=C/C(=O)N(CC)c1ccccc1C,-2.77% (inactive)
4,COc1ccc(OC)c(C(O)CNC(=O)CN)c1 (configuration not stated),-2.27% (inactive)
5,Cn1cnc([N+](=O)[O-])c1Sc1ncnc2nc[nH]c12,-3.18% (inactive)
6,c1ccc2[nH]c(-c3cscn3)nc2c1,0.45% (inactive)
7,CCCNCC(O)COc1ccccc1C(=O)CCc1ccccc1 (configuration not stated),-5% (inactive)
8,NC(=O)N1c2ccccc2CC(=O)c2ccccc21,-5.15% (inactive)
9,Cc1cn([C@H]2C[C@H](N=[N+]=[N-])[C@@H](CO)O2)c(=O)[nH]c1=O,-3.18% (inactive)
10,CN(CCOc1ccc(CC2SC(=O)NC2=O)cc1)c1ccccn1 (configuration not stated),-1.19% (inactive)
11,COc1ccccc1OCC(O)COC(N)=O (configuration not stated),-1.36% (inactive)
12,OC(CCN1CCCC1)(c1ccccc1)C1CCCCC1 (configuration not stated),-3.18% (inactive)
13,COC(=O)Nc1nc2ccc(C(=O)c3ccccc3)cc2[nH]1,-15.9% (inactive)
14,CN1CCCC(n2nc(Cc3ccc(Cl)cc3)c3ccccc3c2=O)CC1 (configuration not stated),-6.73% (inactive)
15,NCc1ccc(S(N)(=O)=O)cc1,-7.73% (inactive)
16,Clc1ccc2c(c1)C(N1CCNCC1)=Nc1ccccc1O2,-4.09% (inactive)
17,CC(C)(C)NCC(O)COc1cccc2c1C[C@H](O)[C@H](O)C2 (some centres not stated),-1.36% (inactive)
18,NS(=O)(=O)c1cc2c(cc1Cl)NC=NS2(=O)=O,-5% (inactive)
